The list is not random: actives were taken first. Their share in the collection is about 3.5%.
GPR151 activ: activates the human receptor GPR151; AID 1508602; activation, % at 11.2 µM; hit rate 1% among 650,000; PathHunter beta-arrestin GPR151 cells, luminescence; Q8TDV0; in the data active means activation above about 4.9%
Target sequence (Q8TDV0 whole entry, looked up): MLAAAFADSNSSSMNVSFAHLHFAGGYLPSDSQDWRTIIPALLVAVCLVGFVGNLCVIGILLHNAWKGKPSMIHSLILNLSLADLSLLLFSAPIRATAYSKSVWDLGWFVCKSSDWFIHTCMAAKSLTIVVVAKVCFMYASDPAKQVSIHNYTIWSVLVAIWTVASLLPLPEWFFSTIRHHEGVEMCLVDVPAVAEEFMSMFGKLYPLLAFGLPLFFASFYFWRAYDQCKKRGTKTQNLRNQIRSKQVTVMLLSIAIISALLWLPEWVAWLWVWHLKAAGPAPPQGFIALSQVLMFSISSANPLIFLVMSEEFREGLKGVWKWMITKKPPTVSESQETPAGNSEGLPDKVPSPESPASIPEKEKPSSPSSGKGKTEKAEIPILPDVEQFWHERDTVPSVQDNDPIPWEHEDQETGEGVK
TEAD-YAP block: TEAD-YAP interaction inhibition. HEK-TIYL cells, TEAD-Gal4/YAP UAS-luciferase luminescence. inhibition, % at 9.12 µM. hit rate 1.4% among 640,000. AID 1259422; in the data active means inhibition above about 32%
FBW7 activator: human FBW7 E3 ligase activation, primary screen | Q969H0 | AlphaScreen FBW7–phospho-cyclin E peptide binding, activator screen | normalized activity (activation), % at 26.1 µM | hit rate 0.13% among 650,000 | AID 1259310; in the data active means normalized activity above about 1.9%;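 further: purified mutant Fbw7 with reduced substrate affinity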
MITF inh: inhibitors of human MITF. O75030. AlphaScreen MITF homodimerization, bead proximity signal. inhibition, % at 2.6 µM. hit rate 0.91% among 650,000. AID 1259374; in the data active means inhibition above about 50%
MITF confirm: confirmation of human MITF inhibitors; shares compounds with MITF inh; AlphaScreen MITF homodimerization, biotin/His-MITF beads; inhibition, % at 2.6 µM; hit rate 16% among 4,700;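 active means inhibition above a cutoff derived from the DMSO control wells, cut at about 28% in these data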;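 further: inhibitors lower the bead chemiluminescence by keeping MITF from dimerizing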
AlphaScreen DR: AlphaScreen optical interference, dose response counter-screen; IC50, µM; hit rate 6% among 480; AID 1259373; AlphaScreen optical interference counterscreen, cell-free; shares compounds with MITF inh; call rule not given here
AlphaScreen intf2: optically interferes with AlphaScreen signal. AID 1259376. shares compounds with MITF inh. inhibition, % at 2.6 µM. hit rate 7.6% among 4,700. LysRS AlphaScreen counterscreen, signal interference, triplicate;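 active means inhibition above a cutoff derived from the DMSO control wells, cut at about 30% in these data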
Hits are given with their value; - = inactive; . = no result shown.

SMILES	GPR151 activ	TEAD-YAP block	FBW7 activator	MITF inh	MITF confirm	AlphaScreen intf2	others
Cn1c(N)nc2c(ncn2C2OC(CO)C(O)C2O)c1=O (stereo unspecified)	-	-	-	-	.	.
O=C(N[C@H]1C[C@H]2C(=O)N[C@@H](Cc3ccccc3)C(=O)N2C1)c1ccc(Cl)cc1	-	-	-	-	.	.
COc1ccc(CN2CCN(Cc3ccccc3Cl)CC2)cc1OC	-	-	-	71	-	-
COc1ccc(/C=C2\C(=O)N(c3ccccc3)N=C2C)c(OC)c1	-	-	-	-	.	.
C/C(CCc1ccco1)=N\NC(=O)CNc1ccc(F)cc1	-	-	-	-	.	.
Cc1cccc(C(C)(C)C)c1OCCN1CCOCC1	-	-	-	80	-	-
Cc1ccc(OCC(O)CNC(C)(C)CO)c(C)c1 (stereo unspecified)	-	-	-	-	.	.
COc1cccc(C2CC(c3cccc(OC)c3)n3ncnc3N2)c1 (stereo unspecified)	-	-	-	-	.	.
O=C1C(c2ccc(Cl)cc2)N(C2CCCC2)C(=O)CN1C1CCCCCC1 (stereo unspecified)	-	-	-	-	.	.
O=C(CNC1CCCCC1)Nc1ccccc1N1CCOCC1	-	-	-	55	-	-
CCN1CCN(CC(=O)n2c(C)c(C)c3ccccc32)CC1	-	-	-	74	-	-
COc1ccc(C(=O)N(Cc2nc(-c3ccc(C)cc3)no2)C(C)C)cc1[N+](=O)[O-]	-	-	-	55	-	-
O=C(N/N=C\c1ccccn1)c1ccccn1	-	-	-	54	28	82
CN1CCC(N(C)Cc2ccc(Cl)cc2)CC1	-	-	-	52.7	-	-
O=C(CN1CCN(Cc2nc3ccccc3[nH]2)CC1)N1CCCc2ccccc21	-	-	-	91.0	-	-
CC(C)C1C(C#N)=C(N)Oc2n[nH]c(CSc3ccccc3)c21 (stereo unspecified)	-	-	-	-	.	.
CN(CCc1ccccn1)S(=O)(=O)c1ccc(F)cc1	-	-	-	75.3	-	-
CN1CCC(N(C)Cc2cccc(F)c2)CC1	-	-	-	58.7	-	-
Cc1ccc(/C=C/C(=O)Nc2ccc(F)cc2)o1	-	-	-	-	.	.
Cc1ccccc1CN1CCN(C(=O)c2cccnc2)CC1	-	-	-	60.9	-	-
FC(F)(F)c1cc(Nc2nccc(-c3cncc(N4CCOCC4)c3)n2)ccc1Cl	-	-	-	-	.	.
CC(C)[C@@H]1NC(=O)[C@H]2CN(C(=O)NCc3ccccc3)CCN2C1=O	-	-	-	80.5	70.1	-	AlphaScreen DR=-
CC1CCCCN1C(=O)c1ccc(Oc2cnccn2)cc1 (stereo unspecified)	-	-	-	75.4	-	-
CC(=O)N(C1=C(N2CCCCC2)C(=O)c2ccccc2C1=O)c1ccc(F)c(F)c1	-	-	-	-	.	.
CCNc1cc(C)nc(N2CCN(C(=O)c3cccc(OC)c3)CC2)n1	-	-	-	59	-	-
SMILES	GPR151 activ	TEAD-YAP block	FBW7 activator	MITF inh	MITF confirm	AlphaScreen intf2	others
Cc1cccc(CN2CCN(CC3CC=CCC3)CC2)c1 (stereo unspecified)	-	-	-	67	-	-
O=C(c1cc(F)cc(F)c1)N1CC[C@@H](c2ccccc2)[C@H](O)C1	-	-	-	53	-	-
Cc1ccc(Cn2c(=N)n(CC(O)COc3ccc(Cl)cc3)c3ccccc32)cc1 (stereo unspecified)	-	-	-	64.3	-	-
N#CCCn1cc(CNCc2ccccc2)c(-c2ccccc2)n1	-	-	-	53.8	-	-
CCCNC(=O)c1ccc2nc(Nc3ccc(N4CCOCC4)cc3)sc2c1	-	-	-	-	.	.
CC(C)c1ccc(N(CC(=O)N2CCN(c3ccc(F)cc3)CC2)S(C)(=O)=O)cc1	-	-	-	-	.	.
O=C(c1ccc(F)cc1)N1CCN(Cc2ccc(Cl)cc2)CC1	-	-	-	-	.	.
CCOc1ccc(OCCCN2CCN(C)CC2)cc1	-	-	-	79.3	-	-
Cc1ccc(C(C)(C)C)c(OCCN2CCOCC2)c1	-	-	-	65	-	-
CCOC(=O)c1sc2nc(CN3CCCCCC3)[nH]c(=O)c2c1C	-	-	-	-	.	.
COc1ccc2nc(-c3ccc(NC(=O)c4cccc(OC)c4OC)cc3)cn2n1	-	-	-	-	.	.
O=C1c2cccc3cccc(c23)C(=O)N1CCS(=O)(=O)OCC(F)(F)F	-	-	-	-	.	.
CC[C@H](C)[C@@H]1NC(=O)[C@H]2CN(C(=O)NCc3ccccc3)CCN2C1=O	-	-	-	74	66	-	AlphaScreen DR=-
COc1cc(C(=O)Nc2cccc(-c3nc4ncccc4o3)c2)ccc1OCc1ccc(Cl)cc1	-	-	-	-	.	.
CN1CCC(N(C)CC(=O)Nc2ccc3c(c2)OC(F)(F)O3)CC1	-	-	-	57	-	-
CN(C)CCCNc1ncnc2sccc12	-	-	-	73	-	-
Cc1ccc(/C=c2\sc3ncnn3c2=O)o1	-	-	-	61	-	-
COC(=O)c1c(NC(=S)N2CCN(C(=O)C3CCCO3)CC2)sc2c1CCC2 (stereo unspecified)	-	-	-	-	.	.
Cc1nc(Cl)c(C(=O)NCc2ccccc2)c(C)c1Cl	-	-	-	-	.	.
CCOc1ccc(-c2cn3c(CC(=O)N4CCCCC4CC)csc3n2)cc1 (stereo unspecified)	-	-	-	-	.	.
O=C(Cn1c(=O)oc2ccccc21)N1CCC(Cn2cnc3ccccc32)CC1	-	-	-	53	-	-
Clc1ccccc1CN1CCN(C2C3CC4CC(C3)CC2C4)CC1 (stereo unspecified)	-	-	-	75	-	-
Cc1n[nH]c(C)c1NC(=O)CN1CCCCCC1	-	-	-	62	-	-
Cc1ccc(-n2c(N)c(C(=O)O)c3nc4ccccc4nc32)cc1C	-	-	-	-	.	.
c1cc(-n2cnc(N3CCOCC3)n2)ccc1Nc1ncc2ccc(N3CCOCC3)cc2n1	-	-	-	-	.	.
SMILES	GPR151 activ	TEAD-YAP block	FBW7 activator	MITF inh	MITF confirm	AlphaScreen intf2	others
COc1ccc(-c2cc(N)n(S(=O)(=O)c3ccc(C)cc3)n2)cc1	-	-	-	-	.	.
CCOC(=O)N1CCN(c2nc(C)nc3sc(C)cc23)CC1	-	-	-	54.3	-	-
CCOC(=O)N1CCN(Cc2ccc(OC)cc2)CC1	-	-	-	-	.	.
COc1cc(CN2CCN(Cc3ccccc3C)CC2)cc(OC)c1O	-	-	-	59	-	-
COc1cc(/C=C\c2nc(O)c([N+](=O)[O-])c(=O)[nH]2)ccc1O	-	-	-	-	.	.
O=C(CNCCN1CCCCC1)Nc1ccc(N2CCCCC2)cc1	-	-	-	94	-	-
NC(=S)N/N=C/c1ccccc1OC(=O)c1cc([N+](=O)[O-])cc([N+](=O)[O-])c1	-	-	-	59	30	53
CN1CCN(C(=O)C2CCCN(S(=O)(=O)c3ccccc3[N+](=O)[O-])C2)CC1 (stereo unspecified)	-	-	-	82	-	-
COc1ccc(/C=N/Nc2ccc3ccccc3n2)cc1	-	-	-	-	.	.
O=C(O)CN=C1NC2(CCCC2)Cc2ccccc21	-	-	-	-	.	.
CCN1CCN(c2cc(C)c3cc(NC(=O)/C=C/c4ccccc4Cl)ccc3n2)CC1	-	-	-	-	.	.
Cc1cncc2c(S(=O)(=O)N3CC[C@@H](NC(=O)C(O)c4ccc(F)cc4F)C3)cccc12 (stereo partly specified)	-	-	-	59	58	-	AlphaScreen DR=-

High-throughput results: PubChem, The Scripps Research Institute Molecular Screening Center
